# Data: PMC4336329 (PLoS ONE, 2015)
# Hit rate of the full screen: of about 310,000 compounds, about 14,000 (4.5%) showed an effect of 50% or more. The effect is printed as a negative number. The full list was thinned out, with strong results kept by preference.
# Target: human ether-à-go-go-related gene (hERG) potassium channel (human, UniProt Q12809)
# Assay: primary screen, population patch clamp on CHO cells stably expressing hERG; higher = less effect of the substance
# 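Further: peak tail current of the secondary pulse compared with the same well before compound.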
# Chain of human ether-à-go-go-related gene (hERG) potassium channel (Q12809 whole entry, looked up): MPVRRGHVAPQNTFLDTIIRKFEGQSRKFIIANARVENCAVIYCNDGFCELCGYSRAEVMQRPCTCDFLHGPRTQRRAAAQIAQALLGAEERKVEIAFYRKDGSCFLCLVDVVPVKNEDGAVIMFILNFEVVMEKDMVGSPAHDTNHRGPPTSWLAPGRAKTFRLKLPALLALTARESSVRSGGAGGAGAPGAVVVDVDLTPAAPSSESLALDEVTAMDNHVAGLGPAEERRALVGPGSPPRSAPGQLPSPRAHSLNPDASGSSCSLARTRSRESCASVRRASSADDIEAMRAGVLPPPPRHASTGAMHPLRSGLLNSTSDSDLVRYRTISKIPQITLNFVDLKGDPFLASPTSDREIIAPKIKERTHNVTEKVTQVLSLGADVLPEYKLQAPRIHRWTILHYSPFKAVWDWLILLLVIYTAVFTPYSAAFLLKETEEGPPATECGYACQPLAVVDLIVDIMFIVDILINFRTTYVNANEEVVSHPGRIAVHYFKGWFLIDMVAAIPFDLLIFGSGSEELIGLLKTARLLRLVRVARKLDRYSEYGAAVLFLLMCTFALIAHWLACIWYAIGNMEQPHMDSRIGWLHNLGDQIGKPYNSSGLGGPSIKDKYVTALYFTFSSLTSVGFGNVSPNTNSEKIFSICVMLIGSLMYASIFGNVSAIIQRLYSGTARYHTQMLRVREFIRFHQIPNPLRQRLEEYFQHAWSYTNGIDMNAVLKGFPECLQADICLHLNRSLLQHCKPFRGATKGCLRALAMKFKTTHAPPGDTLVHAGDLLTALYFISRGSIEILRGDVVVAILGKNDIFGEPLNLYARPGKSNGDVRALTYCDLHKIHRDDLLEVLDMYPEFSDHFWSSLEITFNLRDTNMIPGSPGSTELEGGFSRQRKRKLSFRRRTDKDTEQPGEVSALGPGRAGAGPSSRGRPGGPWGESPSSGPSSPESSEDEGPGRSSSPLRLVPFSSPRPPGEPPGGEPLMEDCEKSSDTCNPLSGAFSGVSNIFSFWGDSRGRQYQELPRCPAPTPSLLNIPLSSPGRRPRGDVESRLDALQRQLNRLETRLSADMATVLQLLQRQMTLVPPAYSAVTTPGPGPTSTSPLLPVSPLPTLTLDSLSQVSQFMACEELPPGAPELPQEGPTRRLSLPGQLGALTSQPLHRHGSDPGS
row,SMILES,"hERG current change (%, negative = inhibition) at 10uM"
1,CCOC(=O)c1nsnc1NCCSC(=N)N.I,3.69%
2,Cc1ccc(-c2noc(C3CCCN(C(=O)c4ccccc4Br)C3)n2)cc1 (stereo not drawn),0.00198%
3,Cc1nn(Cc2nnc(SCC(=O)Nc3ccc(Cl)cc3)n2C)c(C)c1[N+](=O)[O-],-22.9%
4,CSc1nccc(Oc2cncc(Cl)c2)n1,8.61%
5,COc1ccc(N2CCN(Cc3cc(=O)oc4cc(C)c(Cl)cc34)CC2)cc1,8.44%
6,C=CCN(CC(O)c1cccc([N+](=O)[O-])c1)C(C)CCc1ccccc1.Cl (stereo not drawn),-36.4%
7,CC(C)(C)c1ccc(C(=O)NCc2cccnc2)cc1,-2.42%
8,CCOC(=O)c1c(NC(=O)c2cccs2)sc(C(=O)N2CCOCC2)c1C,-55.5%
9,S=C(NCc1ccccn1)Nc1ccccc1,16.3%
10,COc1ccc2oc(=O)cc(CN3CCOCC3)c2c1,18.3%
11,Cl.O=C(CN1CCCCC1)c1ccc(F)cc1,1.94%
12,COc1ccc(OC)c(/C=C(\C)C(=O)c2c(C)cc(C)[nH]c2=O)c1,7.34%
13,O=C(CN(C(=O)c1csnn1)c1ccccc1)NCCc1ccccc1,-15%
14,O=C(O)CN1CCN(CC(=O)O)CCN(CC(=O)O)CCN(CC(=O)O)CC1,7.18%
15,CCc1ccccc1NC(=O)CCCN1C(=O)C2CC=CCC2C1=O (stereo not drawn),12%
16,COc1ccc(-c2nc3c(Br)c(N)c(Br)cc3o2)cc1,7.14%
17,Cc1ccc(NCc2n[nH]c(=S)n2-c2ccccc2)cc1,15%
18,COc1ccc2[nH]c3c(c2c1)CCNC3C.Cl (stereo not drawn),14.7%
19,CN(C)C(=O)c1cc2cc([N+](=O)[O-])ccc2s1,-38.9%
20,CCOC(=O)C1(CCc2ccccc2)CCN(C(=O)CCc2cnccn2)CC1,-66.5%
21,CC1CCN(S(=O)(=O)c2ccc(C(=O)NC3CCS(=O)(=O)C3)cc2)CC1 (stereo not drawn),-5.94%
22,CC(=O)Nc1ccc(SC[C@H](CC(C)C)N2CCN(CCc3ccccc3)CCC2=O)cc1,-59.1%

row,SMILES,"hERG current change (%, negative = inhibition) at 10uM"
1,Cc1ccc(C(=O)NCC(=O)OCC(=O)Nc2ccc(Cl)cc2C(F)(F)F)cc1C,-4.47%
2,CCOC(=O)c1ccc(NC(=O)CCc2nc(-c3ccc(Cl)cc3)no2)cc1,8.36%
3,Cc1ccc(C(=O)N2CCN(S(=O)(=O)c3ccc(C)c([N+](=O)[O-])c3)C2)cc1,-42.7%
4,CCCCCC(=O)N1CC2(CC(c3cccc(NC(=O)CC)c3)=NO2)C[C@H]1C(N)=O (stereo partly drawn),-11.6%
5,COc1ccc(CN2CCN(C3CCC3)CC2CCO)cc1C (stereo not drawn),8.14%
6,O=C1CC2(CCN(S(=O)(=O)c3ccccc3F)CC2)Oc2ccccc21,-84.6%
7,COc1ccc(CN2CCN(Cc3ccco3)CC2)cc1OC.O=C(O)C(=O)O,1.22%
8,Cc1ccc(CN2CCSCC2)cc1,17.4%
9,C=C(C)COc1ccc2c(C)c(CCC(=O)NC3CC3)c(=O)oc2c1,-2.92%
10,COc1cc(C)cc2oc(=O)c(CC(=O)N3CCN(C(=O)C4COc5ccccc5O4)CC3)c(C)c12 (stereo not drawn),-53.9%
11,O=C(CNC(=O)c1cccc(F)c1)OCc1cc(=O)n2cc(Br)ccc2n1,-9.66%
12,COc1ccc(N2CCN(C(=O)CCNC(=O)c3ccc(Br)cc3)CC2)cc1,-20.2%
13,O=c1cc(CN2CCN(Cc3ccccc3)CC2)c2cc(O)ccc2o1,-68.2%
14,COc1ccc(CNC(=O)c2cccnc2Sc2ccc(C)c(C)c2)cc1,3.63%
15,S=C(Nc1ccccc1)N1CCN(C2CCCCC2)CC1,-2.89%
16,CCOc1ccc(CCNc2ccc3nnc(-c4ccccc4)n3n2)cc1OCC,1.95%
17,CCN(CC)C(=O)c1cc2c(=O)n3cccc(C)c3nc2s1,15.5%
18,CSc1ncc(OCc2ccccc2)c(=O)[nH]1,8.39%
19,Br.CCCCCCCn1c(=N)n(CC(=O)c2ccco2)c2ccccc21,-70.6%
20,CN(Cc1ccccc1)S(=O)(=O)c1ccc(Cl)c(C(=O)NCc2ccncc2)c1,-55.8%
21,Cc1ccc(NC(=O)Cn2cnc3ccccc32)cc1C,-3.44%
22,CN(Cc1cccnc1)Cc1cn(Cc2ccccc2)nc1-c1ccc2c(c1)OCO2,-11.7%

row,SMILES,"hERG current change (%, negative = inhibition) at 10uM"
1,O=C(O)c1ccc(-c2ccc(OS(=O)(=O)c3ccccc3F)cc2)cc1,9.84%
2,CCOC(=O)c1sc2nc(CC(=O)OC)nc(NCC(=O)OC)c2c1C,-9.05%
3,CN(CCOc1ccccc1)C(=O)CCc1c[nH]c2ccccc12.Cl,-0.585%
4,Cc1nc(N2CCN(C(=O)c3ccco3)CC2)c2c3c(sc2n1)CCCC3,-64.1%
5,CCCCc1ccc(S(=O)(=O)NC2CCS(=O)(=O)C2)cc1 (stereo not drawn),-2.26%
6,Cc1cccc(C(=O)OCC(=O)c2c(N)n(CC(C)C)c(=O)n(C)c2=O)c1O,-15.2%
7,COc1ccc(S(=O)(=O)N2CCC(C(=O)NCCC3=CCCCC3)CC2)cc1C,-56.2%
8,CCn1cc(C(=O)NCCCOC)c(=O)c2cc(S(=O)(=O)N3CCCC3)ccc21,-4.05%
9,CCCCCN(C(=O)CCC(=O)OC(C)C(=O)NC1CCCCC1)c1c(N)n(CCCC)c(=O)[nH]c1=O (stereo not drawn),16.1%
10,Cc1cc(N/N=C/c2ccccc2F)c2ccccc2n1,9.06%
11,N#C/C(=C/c1ccc(Br)s1)C(=O)NCCc1c[nH]c2ccccc12,18.8%
12,CCOc1ccc(NS(=O)(=O)c2ccc(C(=O)N3CCCCC3)cc2)cc1,-9.46%
13,CC1CCN(c2oc(-c3ccccc3F)nc2C#N)CC1,-10.7%
14,CC(NC(=O)CN1CCc2ccccc21)c1ccccc1 (stereo not drawn),8.5%
15,COc1ccc(N(CC(=O)Nc2cc(Cl)ccc2OC)C2=NC3CS(=O)(=O)CC3S2)cc1 (stereo not drawn),-7.35%
16,O=C(Nc1ccc(Cl)cc1)N1CCN(c2ccc3nnc(-c4ccc(F)cc4)n3n2)CC1,-28.3%
17,CCCCc1cc(=O)oc2cc(C)cc(OCC(=O)Nc3ccccn3)c12,28.6%
18,CCN(CC)CCCNC(=O)c1cc(-c2cccc(Cl)c2)on1,-60.7%
19,O=C1OC(/C=C/c2ccc(Cl)cc2)=NC/1=C/c1ccco1,2.78%
20,O=C(CNCc1ccccn1)Nc1cc(S(=O)(=O)N2CCCCC2)ccc1Cl,-19%
21,COc1ccccc1CN=c1c([N+](=O)[O-])nn(-c2ccc3c(c2)OCCO3)n1O,-7.21%
22,CCOc1ccccc1N1CCN(C(=S)Nc2ccc(S(=O)(=O)Nc3ncccn3)cc2)CC1,-3.73%

row,SMILES,"hERG current change (%, negative = inhibition) at 10uM"
1,C=CCN1C(=O)c2ccc(C(=O)N(C)CC(=O)Nc3ccccc3Br)cc2C1=O,4.17%
2,CCCCOc1ccc(C(=O)Nc2ccc(N3CCN(C(=O)C(C)C)CC3)cc2)cc1,6.91%
3,COc1cccc(-c2cc(C(=O)N3CCN(C(=O)c4ccco4)CC3)on2)c1,-13.9%
4,COc1ccccc1CNC(=O)c1ccc(OC(F)F)c(OC)c1,-32.1%
5,CCOC(=O)C1(Cc2cccc(F)c2)CCN(CCCn2cccn2)CC1,-74.6%
6,Cc1ccc(Nc2ncc(C(=O)NCCCN3CCN(C)CC3)c3ccccc23)cc1Cl,-61.1%
7,C/C(O)=C/c1nc2ccccc2[nH]c1=O,-5.26%
8,COc1c(C)cc(Br)cc1C(=O)Nc1ccc(Cc2ccncc2)cc1,-3.5%
9,CCN(C(=O)COC(=O)c1cc(-c2ccccc2)nn1-c1ccccc1)C1CCS(=O)(=O)C1 (stereo not drawn),-12.8%
10,Cc1ccc(CN2CCN(CC(C)C)C(CCO)C2)s1 (stereo not drawn),-21.5%
11,COC(=O)c1ccc2c(c1)NC1=C(C(=O)CC(C)(C)C1)C(c1ccncc1)N2 (stereo not drawn),-4.48%
12,Cc1ccc(-c2cc(C(=O)OCC(=O)N(C)C3CCS(=O)(=O)C3)c3ccccc3n2)o1 (stereo not drawn),-19.1%
13,Cc1ccc(C(=O)Nc2ccc(Cl)cn2)cc1S(=O)(=O)N1CCOCC1,-51.4%
14,COc1ccc(C(CNC(=O)C(C)c2ccc3cc(OC)ccc3c2)N(C)C)cc1 (stereo not drawn),-7.44%
15,O=C(c1ccccc1F)N1CCN(c2ccc([N+](=O)[O-])c(NCC3CCCO3)c2)CC1 (stereo not drawn),-80.8%
16,O=C(c1ccc2c(=O)n3c(nc2c1)CCCCC3)N1CCCCC1,17.5%
17,CCOC(=O)N1CCC(NC(=O)c2ccc(Cl)cc2)CC1,-14.5%
18,CC(=O)C12CCCCC1CC1C3CC(C)C4(O)CC(=O)CCC4(C)C3CCC12C (stereo not drawn),21.8%
19,OCC1CCCN(Cc2ccc(-c3ccccc3)cc2)C1 (stereo not drawn),-28.4%
20,Cc1c([C@H]2[C@@H](CC#N)C2(C)C)c2ccccc2n1C,-10.4%
21,CCC(=O)N1CCN(c2ccccc2NC(=O)c2ccc([N+](=O)[O-])o2)CC1,-69%
